This is part of a sample that, as a whole, favours compounds with a hit. Of some 83,000 tested, about 20% had one in any assay.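 Compound tested at a single concentration for 48 hours in 96-well plates; a percent growth value below 10 was scored as active.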 A number with no mark means an inactive call. Active and inactive are the calls of the source.
Columns and labels:
Experiment in all cases: NCI-60 one-dose screen, 48 h (100 = growth as untreated, 0 = no growth, -100 = all killed)
Conditions in all cases: 10 µM
NCI-H23 lung = test system: NCI-H23 lung
NCI-H226 lung = test system: NCI-H226 lung
NCI-H322M lung = test system: NCI-H322M lung
HOP-62 NSCLC = test system: HOP-62 NSCLC
NCI-H460 lung = test system: NCI-H460 lung
NCI-H522 lung = test system: NCI-H522 lung
A549/ATCC NSCLC = test system: A549/ATCC NSCLC
786-0 renal = test system: 786-0 renal
COLO 205 colon = test system: COLO 205 colon
DU-145 prostate = test system: DU-145 prostate
K-562 leukemia = test system: K-562 leukemia
MALME-3M melanoma = test system: MALME-3M melanoma
MDA-MB-231 breast = test system: MDA-MB-231 breast
RXF 393 renal = test system: RXF 393 renal
SF-268 CNS = test system: SF-268 CNS
SF-295 CNS = test system: SF-295 CNS
SF-539 CNS = test system: SF-539 CNS
UACC-257 melanoma = test system: UACC-257 melanoma
M14 melanoma = test system: M14 melanoma
HCT-15 colon = test system: HCT-15 colon

Compound | growth (NCI-H23 lung) [%] | growth (NCI-H226 lung) [%] | growth (NCI-H322M lung) | growth (HOP-62 NSCLC) | growth (NCI-H460 lung) | growth (NCI-H522 lung) | growth (A549/ATCC NSCLC) [%] | growth (786-0 renal) | growth (COLO 205 colon) | growth (DU-145 prostate) | growth (K-562 leukemia) | growth (MALME-3M melanoma) | growth (MDA-MB-231 breast) | growth (RXF 393 renal) | growth (SF-268 CNS) | growth (SF-295 CNS) | growth (SF-539 CNS) | growth (UACC-257 melanoma) | growth (M14 melanoma) | growth (HCT-15 colon)
O=C(Nc1cccc(-n2cc(-c3ccncc3)c(-c3ccc(O)c(Cl)c3)n2)c1)c1ccc(Cl)c(Cl)c1 | 78.5 | 80.6 | 77.3% | 67.7% | 20.8% | 41.5% | 41.2 | 55.3% | 102% | 80.5% | 30.1% | 29.5% | -19.9% (active) | 16% | 74.1% | 13.9% | 35.8% | 10.8% | 29.2% | 24%
COc1ccc(-c2nn(-c3cccc(NC(=O)c4ccc5c(c4)OCCO5)c3)cc2-c2ccncc2)cc1Cl | 45.9 | 47.6 | 54.4% | 30.9% | 9.42% (active) | -32.2% (active) | 18.7 | 14.7% | -6.14% (active) | 39.8% | 18.4% | 4.38% (active) | 27.2% | 0.93% (active) | 34.8% | -26% (active) | -20.7% (active) | 34.9% | 13.5% | 32.8%
COc1cc(C(=O)/C=C/c2cc(-c3cc(OC)c(OC)c(OC)c3)n[nH]2)cc(OC)c1OC | 68.4 | 36.8 | -8.96% (active) | -30.1% (active) | 29.7% | -75.5% (active) | 53.6 | -71.7% (active) | -88.3% (active) | 4.4% (active) | 4.46% (active) | -56% (active) | 3.71% (active) | -84.3% (active) | 4.97% (active) | 135% | -56.2% (active) | -1.5% (active) | 6.7% (active) | 3.63% (active)
Nc1c(C(=O)Nc2cccc(F)c2)sc2nc3c(cc12)C(=O)CCC3 | 41.6 | 64.6 | 58.8% | 69.3% | 11.5% | 5.31% (active) | 27.6 | 51.6% | -3.2% (active) | -12.7% (active) | 20.1% | 32.4% | 40.8% | -14.3% (active) | 73.5% | 7.23% (active) | -17.4% (active) | 57.3% | 15.3% | 25.8%
Cc1cccc(C)c1NC(=O)c1sc2nc3c(cc2c1N)C(=O)CCC3 | 65.6 | 83 | 46.4% | 112% | 25.4% | 61.7% | 35.6 | 92.2% | 15.2% | 93.2% | 64% | 74.7% | 79% | 94.4% | 103% | 49.9% | 101% | 73.7% | 87.3% | 60.3%
CN(C)C(=S)N/N=C\C=N/NC(=S)N(C)C | 62.6 | 76.9 | 48.9% | 92.9% | 23.7% | 1.5% (active) | 40.1 | 85.3% | -1.67% (active) | 37.4% | 1.44% (active) | 58.5% | 37.3% | 55.4% | 84.6% | 68.8% | 84.6% | 33.4% | 47.9% | 31.5%
CS(=O)(=O)Nc1cccc(-c2cc(-c3ccccc3Cl)c(C#N)c(N)n2)c1 | 38.7 | 53.4 | 51.8% | 45.8% | 5.56% (active) | -7.33% (active) | 29.4 | 46.7% | -0.179% (active) | 8.95% (active) | 14.1% | 24.8% | 49.1% | 6.08% (active) | 49.2% | 7.3% (active) | -14.4% (active) | 74.3% | 23.4% | 30.1%
COc1ccc([N+](=O)[O-])c(C(=O)O)c1 | 105 | 95 | 93.4% | 100% | 106% | 73.4% | 103 | 101% | 102% | 112% | 88.6% | 105% | 121% | 98.3% | 102% | 88.7% | 98.7% | 110% | 100% | 98.5%
